Source: PubChem BioAssay (NCATS)
Results filed as inconclusive are left out. Where a call stands in place of a potency, no number is given. The source made the active and inactive calls. Unless noted, calls follow the shape of the dose curve; as a rule, active = well fitted curve in the direction sought with a large enough effect; inconclusive = small, poorly fitted or top-dose-only effect, or another doubt; inactive = no such curve, though single readings can be large; an effect the other way counts as inactive or inconclusive.

What was measured:
[1] = qHTS assay for measurement of the activity of small molecule inhibitors on Zika virus induced Caspase-3 activity in human iPSC derived neural progenitor cells (hNPCs) (AID 1224857); also: nearly all actives have a fitted effect of over 65% in size
Summary of the method: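 Caspase-3/7 induction by a 6-hour ZIKV infection was quantified with a luminescent Caspase-Glo 3/7 reagent incubated 30 minutes at room temperature. Compounds were preincubated with hNPCs for 1 hour; inhibition was calculated against uninfected and infected control wells.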

[2] = qHTS assay for measurement of the activity of small molecule inhibitors on Zika virus induced Caspase-3 activity in human astrocytoma cells (AID 1224859)
Summary of the method: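 In SNB-19 cells plated at 250 cells/well and grown 16-20 h, compounds were applied 1 h before ZIKV (2 FFU/cell). Six hours later caspase-3/7 luminescence was recorded.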

[3] = Natriuretic polypeptide receptor (hNpr1) antagonism - Pilot counterscreen GloSensor control cell line (AID 1347045; calls by dose curve; also: series mostly up to about 38 µM)
Summary of the method: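 This counterscreen uses HEK293 cells expressing the GIP/pGS-40F cGMP biosensor. Compound-treated cells are challenged with 50 uM sodium nitroprusside, and the luciferase signal is compared before and after stimulation.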

[4] = biological target: Atrial natriuretic peptide receptor 1 (Homo sapiens) (UniProt P16066); experiment: Natriuretic polypeptide receptor (hNpr1) antagonism - Pilot screen (AID 1347049; calls by dose curve;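 also: agonist-evoked cGMP luminescence read 20 min after hNppA addition; series mostly up to about 58 µM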)
Chain of Atrial natriuretic peptide receptor 1 (Homo sapiens) (P16066 whole entry, looked up): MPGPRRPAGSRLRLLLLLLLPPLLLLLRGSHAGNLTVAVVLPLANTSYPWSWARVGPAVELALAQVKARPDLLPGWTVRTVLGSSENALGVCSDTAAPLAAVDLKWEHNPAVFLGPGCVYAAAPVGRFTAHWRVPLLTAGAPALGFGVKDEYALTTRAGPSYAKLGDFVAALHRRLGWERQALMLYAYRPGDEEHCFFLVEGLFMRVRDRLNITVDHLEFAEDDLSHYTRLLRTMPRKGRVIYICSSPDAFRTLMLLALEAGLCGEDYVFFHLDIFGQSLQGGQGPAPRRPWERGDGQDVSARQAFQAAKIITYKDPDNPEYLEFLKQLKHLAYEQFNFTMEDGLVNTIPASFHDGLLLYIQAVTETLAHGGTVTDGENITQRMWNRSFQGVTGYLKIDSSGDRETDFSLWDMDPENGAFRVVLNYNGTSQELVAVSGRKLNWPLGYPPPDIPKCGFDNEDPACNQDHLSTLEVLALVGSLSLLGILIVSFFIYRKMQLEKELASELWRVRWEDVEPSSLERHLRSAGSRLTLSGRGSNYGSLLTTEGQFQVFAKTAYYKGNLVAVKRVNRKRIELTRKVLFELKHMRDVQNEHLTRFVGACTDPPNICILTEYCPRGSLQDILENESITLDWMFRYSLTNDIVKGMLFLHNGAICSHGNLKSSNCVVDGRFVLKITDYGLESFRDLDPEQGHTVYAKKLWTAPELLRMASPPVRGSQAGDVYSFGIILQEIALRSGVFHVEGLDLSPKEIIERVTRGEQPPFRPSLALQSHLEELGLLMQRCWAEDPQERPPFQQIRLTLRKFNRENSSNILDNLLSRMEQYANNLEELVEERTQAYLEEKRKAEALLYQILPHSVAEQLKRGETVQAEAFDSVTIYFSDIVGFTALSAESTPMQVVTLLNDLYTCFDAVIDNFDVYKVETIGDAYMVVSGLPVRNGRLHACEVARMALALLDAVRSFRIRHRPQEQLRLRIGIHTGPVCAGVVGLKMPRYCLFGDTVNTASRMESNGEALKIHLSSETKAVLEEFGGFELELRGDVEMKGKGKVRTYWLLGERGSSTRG
Summary of the method: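 HEK293 cells expressing hNpr1 and GloSensor cGMP luciferase, 1500/well, loaded with 2% GloSensor reagent 2 h, compound 30 min at room temperature; luminescence read before and 20 min after 0.1 nM hNppA stimulation.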

[5] = biological target: Atrial natriuretic peptide receptor 2 (Homo sapiens) (UniProt P20594); experiment: Natriuretic polypeptide receptor (hNpr2) antagonism - Pilot subtype selectivity assay (AID 1347050; calls by dose curve)
Chain of Atrial natriuretic peptide receptor 2 (Homo sapiens) (P20594 whole entry, looked up): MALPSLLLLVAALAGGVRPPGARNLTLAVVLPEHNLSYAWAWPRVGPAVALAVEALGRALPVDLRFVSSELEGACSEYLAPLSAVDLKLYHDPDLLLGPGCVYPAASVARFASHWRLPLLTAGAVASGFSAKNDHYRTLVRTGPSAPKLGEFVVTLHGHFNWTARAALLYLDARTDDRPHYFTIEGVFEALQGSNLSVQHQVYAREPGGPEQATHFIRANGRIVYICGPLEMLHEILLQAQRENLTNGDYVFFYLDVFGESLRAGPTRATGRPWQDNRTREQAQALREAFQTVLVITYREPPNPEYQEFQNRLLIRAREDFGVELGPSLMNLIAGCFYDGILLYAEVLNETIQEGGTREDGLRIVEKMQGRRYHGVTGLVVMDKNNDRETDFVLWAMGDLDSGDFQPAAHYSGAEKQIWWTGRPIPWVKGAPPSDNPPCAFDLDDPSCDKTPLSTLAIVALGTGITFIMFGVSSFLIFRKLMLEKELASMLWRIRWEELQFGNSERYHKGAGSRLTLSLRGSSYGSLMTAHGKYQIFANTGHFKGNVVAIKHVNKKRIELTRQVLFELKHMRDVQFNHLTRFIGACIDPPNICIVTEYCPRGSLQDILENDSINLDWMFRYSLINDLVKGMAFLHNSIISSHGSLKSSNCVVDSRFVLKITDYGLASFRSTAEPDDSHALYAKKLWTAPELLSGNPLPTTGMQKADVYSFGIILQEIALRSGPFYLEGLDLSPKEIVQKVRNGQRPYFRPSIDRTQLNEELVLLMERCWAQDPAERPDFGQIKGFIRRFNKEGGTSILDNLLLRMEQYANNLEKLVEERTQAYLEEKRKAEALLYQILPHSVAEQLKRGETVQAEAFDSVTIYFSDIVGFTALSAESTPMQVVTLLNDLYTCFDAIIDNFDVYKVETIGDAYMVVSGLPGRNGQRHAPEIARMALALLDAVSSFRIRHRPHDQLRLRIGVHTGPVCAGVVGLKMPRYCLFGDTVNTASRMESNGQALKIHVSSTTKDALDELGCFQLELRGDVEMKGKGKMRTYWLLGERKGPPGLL
Summary of the method: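 HEK293 cells expressing hNpr2 and a GloSensor cGMP luciferase sensor, 1500/well, preloaded 2 h with 2% GloSensor reagent, compound 30 min, then 1 nM hNppC for 20 min. Antagonism from luminescence after versus baseline pre-read; LOPAC in 1:5 titrations.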

[6] = NS1 protein of Zika virus - qHTS assay to identify small molecule inhibitors in human HEK 293 cells (AID 1347053); also: series mostly up to about 46 µM; nearly all actives have a fitted effect of over 55% in size
Summary of the method: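 HEK 293; 20 h pre-culture, 37 C/5% CO2; cpd 1 h pre-infection; ZIKV MR766, MOI = 0.5, 24 h, 37 C; TR-FRET NS1 readout (two anti-NS1 Abs); norm. to no-virus vs infected.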

[7] = biological target: T1, Tyrosine-protein phosphatase non-receptor type substrate 1 (Homo sapiens) + Leukocyte surface antigen CD47 (Homo sapiens) (UniProt P78324+Q08722); experiment: CD47-SIRPalpha protein protein interaction - LANCE assay qHTS validation (AID 1347057; active = well fitted curve in the direction sought with a large enough effect in the signal ratio, with a control signal flat, not every such curve was filed as active; the % refers to the signal ratio)
T1 sequence (P78324 whole entry, looked up): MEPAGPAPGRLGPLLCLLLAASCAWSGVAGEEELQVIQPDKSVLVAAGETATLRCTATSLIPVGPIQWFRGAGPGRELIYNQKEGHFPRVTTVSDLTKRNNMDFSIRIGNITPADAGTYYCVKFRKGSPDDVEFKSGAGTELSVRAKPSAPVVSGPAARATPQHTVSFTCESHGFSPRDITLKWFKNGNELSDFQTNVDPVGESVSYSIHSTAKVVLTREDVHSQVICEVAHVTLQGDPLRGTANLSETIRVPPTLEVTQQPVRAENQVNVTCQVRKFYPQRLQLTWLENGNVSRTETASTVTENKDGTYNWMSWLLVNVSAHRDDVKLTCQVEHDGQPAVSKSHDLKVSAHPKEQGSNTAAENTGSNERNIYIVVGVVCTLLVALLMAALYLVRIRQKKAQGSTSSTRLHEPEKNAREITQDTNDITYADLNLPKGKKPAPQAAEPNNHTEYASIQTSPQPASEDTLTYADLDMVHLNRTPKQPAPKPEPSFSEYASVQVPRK
T1 sequence (Q08722 whole entry, looked up): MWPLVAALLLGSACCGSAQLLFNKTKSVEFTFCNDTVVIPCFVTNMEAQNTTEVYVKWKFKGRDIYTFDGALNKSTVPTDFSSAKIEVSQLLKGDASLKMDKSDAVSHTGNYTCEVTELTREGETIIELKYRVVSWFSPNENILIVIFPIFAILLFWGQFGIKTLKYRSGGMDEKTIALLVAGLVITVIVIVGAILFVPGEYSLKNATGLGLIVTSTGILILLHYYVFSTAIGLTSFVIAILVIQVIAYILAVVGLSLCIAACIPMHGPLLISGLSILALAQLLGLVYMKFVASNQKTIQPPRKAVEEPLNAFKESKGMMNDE
Summary of the method: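 First, His-tagged CD47 and Eu-labelled anti-His antibody met the compound for 30 min; next, site-specifically biotinylated SIRPalpha was added for 30 min; finally streptavidin-APC was added before reading the TR-FRET ratio.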

[8] = biological target: T1, Tyrosine-protein phosphatase non-receptor type substrate 1 (Homo sapiens) + Leukocyte surface antigen CD47 (Homo sapiens); experiment: CD47-SIRPalpha protein protein interaction - Alpha assay qHTS validation (AID 1347059);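 also: bead proximity luminescence from CD47 binding SIRPalpha after compound preincubation with SIRPalpha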
Summary of the method: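 Biotinylated Avi-tagged SIRPalpha (25 nM) preincubated 30 min with compound, then His-tagged CD47 (12.5 nM) added 30 min; AlphaScreen with Ni-NTA acceptor and streptavidin donor beads. PBS pH 7.4, 0.05% IGEPAL, room temperature; 7-point titrations.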

[9] = biological target: Parathyroid hormone/parathyroid hormone-related peptide receptor (Homo sapiens) (UniProt Q03431); experiment: qHTS for PTHR1 Agonists: Optimization Screen against the NCGC LOPAC library (AID 1347079);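 also: GloSensor cAMP luminescence in HEK-293 GP2 cells expressing human PTHR1 with IBMX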; also: potency is read from the fitted curve at half-maximal effect
Chain of Parathyroid hormone/parathyroid hormone-related peptide receptor (Homo sapiens) (Q03431 whole entry, looked up): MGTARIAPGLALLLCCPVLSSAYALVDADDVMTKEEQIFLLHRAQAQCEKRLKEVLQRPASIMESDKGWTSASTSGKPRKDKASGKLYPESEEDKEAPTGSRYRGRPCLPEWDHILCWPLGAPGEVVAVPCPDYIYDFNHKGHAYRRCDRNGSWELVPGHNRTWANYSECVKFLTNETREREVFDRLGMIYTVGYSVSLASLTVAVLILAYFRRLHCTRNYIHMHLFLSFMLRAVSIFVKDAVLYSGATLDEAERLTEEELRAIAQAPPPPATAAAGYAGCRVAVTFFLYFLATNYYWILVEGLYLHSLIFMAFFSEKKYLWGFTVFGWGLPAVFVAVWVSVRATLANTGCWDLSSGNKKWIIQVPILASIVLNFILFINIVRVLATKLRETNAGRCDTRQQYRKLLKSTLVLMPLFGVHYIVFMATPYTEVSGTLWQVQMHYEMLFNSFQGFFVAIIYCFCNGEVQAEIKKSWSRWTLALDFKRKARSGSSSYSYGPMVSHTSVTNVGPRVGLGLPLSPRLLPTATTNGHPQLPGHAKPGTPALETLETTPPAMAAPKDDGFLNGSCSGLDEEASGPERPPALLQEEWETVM
Summary of the method: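 Compounds were tested across a qHTS titration. PTHR1-expressing GP2 cells report cAMP rises via GloSensor luminescence after 1 hr compound exposure at 37C with IBMX present.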

[10] = biological target: N-terminal Xaa-Pro-Lys N-methyltransferase 1 (Homo sapiens) (UniProt Q9BV86); experiment: qHTS Assay for Inhibitors of N-terminal methyltransferase 1 (NTMT1): LOPAC validation of the NTMT1 SAHH-coupled ThioGlo3 Assay (AID 1347143);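 also: SAH from peptide methylation measured as thiol fluorescence via SAHH coupling and ThioGlo3; nearly all actives have a fitted effect of over 70% in size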; also: potency is read from the fitted curve at half-maximal effect
Chain of N-terminal Xaa-Pro-Lys N-methyltransferase 1 (Homo sapiens) (Q9BV86 whole entry, looked up): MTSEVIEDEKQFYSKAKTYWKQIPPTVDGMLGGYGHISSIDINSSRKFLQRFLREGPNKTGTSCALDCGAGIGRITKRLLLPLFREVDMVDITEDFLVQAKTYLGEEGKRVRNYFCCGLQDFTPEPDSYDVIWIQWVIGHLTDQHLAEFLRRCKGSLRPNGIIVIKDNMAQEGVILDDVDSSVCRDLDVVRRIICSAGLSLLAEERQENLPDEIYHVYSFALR
Summary of the method: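 Recombinant human NTMT1 (125nM) was pre-incubated 1 min at room temperature with compounds over a concentration range, then a mix of 100uM SAM, 10uM SAHH and 15uM ThioGlo3 (concentrations in added reagent) was added. ThioGlo3 fluorescence (ex 340/em 450nm) after 30 min was normalized to the initial reading.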

[11] = system: Zika virus NS2B-NS3 protease (unlinked); experiment: Optimization of GU AMC qHTS for Zika virus inhibitors: Unlinked NS2B-NS3 protease assay (AID 1347151); also: nearly all actives have a fitted effect of over 80% in size; also: potency is read from the fitted curve at half-maximal effect
Summary of the method: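 Noncovalent complex of NS2B hydrophilic domain and NS3 protease domain, 25 nM final, in 10 mM Tris-HCl pH 8.0, 0.01% Tween 20. AMC fluorescence change over 15 min at room temperature was fitted to a 4-parameter Hill equation.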

Furin (Homo sapiens) = Furin (Homo sapiens) (UniProt P09958); experiment: Furin counterscreen qHTS for Zika virus inhibitors (AID 1347149); also: potency is read from the fitted curve at half-maximal effect; nearly all actives have a fitted effect of over 70% in size
Chain of Furin (Homo sapiens) (P09958 whole entry, looked up): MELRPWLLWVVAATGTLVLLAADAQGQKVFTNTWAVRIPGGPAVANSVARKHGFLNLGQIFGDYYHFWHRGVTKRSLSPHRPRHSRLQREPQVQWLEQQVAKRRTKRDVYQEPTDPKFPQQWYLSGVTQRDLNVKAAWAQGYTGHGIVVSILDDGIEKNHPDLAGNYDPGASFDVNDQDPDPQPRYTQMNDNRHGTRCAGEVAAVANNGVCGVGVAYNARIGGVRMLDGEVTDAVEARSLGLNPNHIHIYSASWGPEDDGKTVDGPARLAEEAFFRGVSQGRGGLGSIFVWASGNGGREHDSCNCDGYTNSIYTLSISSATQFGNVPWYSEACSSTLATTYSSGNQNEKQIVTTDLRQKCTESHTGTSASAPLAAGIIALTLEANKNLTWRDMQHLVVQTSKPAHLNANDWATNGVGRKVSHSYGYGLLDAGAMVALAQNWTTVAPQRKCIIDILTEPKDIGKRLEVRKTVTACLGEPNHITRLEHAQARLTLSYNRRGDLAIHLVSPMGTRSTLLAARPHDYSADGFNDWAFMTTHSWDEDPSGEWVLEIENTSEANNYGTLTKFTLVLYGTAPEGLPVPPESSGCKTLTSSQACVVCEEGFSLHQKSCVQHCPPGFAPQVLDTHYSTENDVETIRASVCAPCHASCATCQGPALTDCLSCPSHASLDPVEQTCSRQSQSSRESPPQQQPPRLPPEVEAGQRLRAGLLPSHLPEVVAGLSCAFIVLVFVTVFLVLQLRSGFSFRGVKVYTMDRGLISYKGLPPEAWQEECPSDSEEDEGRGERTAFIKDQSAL
Summary of the method: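 Fluorogenic cleavage of BOC-RVRR-AMC (2 microM final, Km ~15 µM) was monitored (ex 340, em 450 nm) at 37C after 15 min RT preincubation of 5 nM furin with compounds in HEPES pH 7.0 buffer with CaCl2 and Triton X-100. Percent inhibition was fitted to a 4-parameter Hill curve.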

[12] = system: Zika virus NS2B-NS3 protease (unlinked complex); experiment: Confirmatory screen GU AMC qHTS for Zika virus inhibitors (AID 1347153); also: nearly all actives have a fitted effect of over 70% in size
Summary of the method: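 Unlinked enzyme 25 nM, Tris pH 8.0/0.01% Tween 20; cpd 15 min RT, dark; + AMC substrate 10 µM (Km 18.3 µM); 340/450 nm read at t0 and 15 min; % inhibition → 4-param fit.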

| Structure (SMILES) | Potency [1] | Potency [2] | Potency [3] | Potency [4] | Potency [5] | Potency [6] | Potency [7] | Potency [8] | Potency [9] | Potency [10] | Potency [11] | Potency (Furin (Homo sapiens)) | Potency [12] | outcome [7] |
| --- | --- | --- | --- | --- | --- | --- | --- | --- | --- | --- | --- | --- | --- | --- |
| CC(N)(Cc1ccc(O)c(O)c1)C(=O)O (centres undefined) | inactive | inactive | inactive | inactive | inactive | inactive | inactive | inactive | inactive | 56.2 µM (active) | inactive |  |  |  |
| CCc1ccc2c(-c3cccc(Cl)c3)nc(=O)n(CC)c2n1 | inactive | inactive | inactive | inactive | inactive | inactive | inactive | inactive | 2.67 µM (active) |  | 26.7 µM (active) | 21.5 µM (active) | inactive |  |
| COc1cc(N)c(Cl)cc1C(=O)OCCN1CCCCC1 | inactive | inactive | inactive | inactive | inactive | inactive | inactive | inactive | inactive |  | inactive |  |  |  |
| O=[N+]([O-])c1cccc2c(Br)[nH]nc12 | inactive | inactive | inactive | inactive | inactive | inactive | inactive | inactive |  |  | inactive |  |  |  |
| NCC(O)(CS(=O)(=O)O)c1ccc(Cl)cc1 (centres undefined) | inactive | inactive | inactive | inactive | inactive | inactive | inactive | inactive | inactive | inactive | inactive |  |  |  |
| CC(C)(CO)Cc1cc(C(C)(C)C)c(O)c(C(C)(C)C)c1 | inactive | inactive | inactive | inactive | inactive | inactive | inactive |  | inactive | inactive | inactive |  |  |  |
| CN1CCN(c2nc3cc(C(F)(F)F)ccc3n3cccc23)CC1 | inactive | inactive | inactive | inactive | inactive | inactive |  |  | inactive | 39.8 µM (active) |  |  |  | inactive |
| CC1CCN(CC[C@H]2CCCN2S(=O)(=O)c2cccc(O)c2)CC1 | inactive | inactive | inactive | inactive | inactive | inactive | inactive | inactive | inactive | inactive | inactive |  |  |  |
| NC(=Nc1ccccc1)NC(=O)c1nc(Cl)c(N)nc1N | inactive | inactive | inactive | inactive | inactive | inactive | inactive |  | inactive | 56.2 µM (active) | 26.7 µM (active) |  |  |  |
| NC(N)=NC(N)=Nc1cccc(Cl)c1 | inactive | inactive | inactive | inactive | inactive | inactive | inactive | inactive | inactive | inactive | inactive |  |  |  |
